# Results filed as inconclusive are left out. Where a call stands in place of a potency, no number is given. Unmarked numbers belong to inactive results. The source made the active and inactive calls. The call rests on the fitted dose curve; in most records, active means well fitted curve in the direction sought with a large enough effect; inconclusive means small, poorly fitted or top-dose-only effect, or another doubt; inactive means no such curve, though single readings can be large; an effect the other way counts as inactive or inconclusive.
# Test system: not listed separately
# Experiment: Primary qHTS for inhibitors of La Crosse Virus (LACV) - induced cell death in SH-SY5Y cells (AID 1508616);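 further: top concentration of the series differs between compounds; higher means more rescue of cells from virus-induced death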
# Details: SH-SY5Y LACV cytopathicity rescue, ATP luminescence, 6 d; series mostly up to 9.63 µM
# Summary of the method: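 Luminescent ATP readout (ATPLite 1step, 5 min room temperature) measured rescue from LACV-induced death after 6 days of infection at 0.01 MOI; normalized to infected DMSO wells and uninfected DMSO wells.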
row,Compound,Potency
1,CCCN(CCC)CCc1c[nH]c2ccc(C(N)=O)cc12,inactive
2,NC(=O)c1cc(N2CC2)c([N+](=O)[O-])cc1[N+](=O)[O-],inactive
3,CC(=O)NBr,inactive
4,C/C(O)=C(\C#N)C(=O)Nc1cc(Br)ccc1Br,inactive

# Biological target: Calcium and integrin-binding protein 1 (Homo sapiens) (UniProt Q99828)
# Sequence (Q99828 whole entry, looked up): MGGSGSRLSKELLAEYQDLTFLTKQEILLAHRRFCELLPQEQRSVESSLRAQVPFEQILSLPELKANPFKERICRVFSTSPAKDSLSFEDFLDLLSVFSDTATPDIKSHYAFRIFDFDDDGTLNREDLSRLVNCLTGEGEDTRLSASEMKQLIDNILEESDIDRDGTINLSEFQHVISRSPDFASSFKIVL
# Experiment: Validation qHTS for Identification of Calcium Integrin Binding protein 1 (CIB1) Competitor (AID 1508618)
# Details: CIB1-GST / FITC-alphaIIb peptide fluorescence polarization; series mostly up to 114 µM
# Summary of the method: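 CIB1-GST (1 uM final) in 5 mM HEPES pH 7.4, 125 mM NaCl, 5 mM CaCl2, 0.01% Tween20 was preincubated 15 min at room temperature with compound (up to 114 uM), then FITC-alphaIIb peptide (100 nM) added for 15 min; fluorescence polarization read.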
row,Compound,Potency
1,C[C@H]1C2Cc3ccc(O)cc3[C@@]1(C)CCN2CC1CC1,inactive
2,CC1(C(=O)O)C2CCC(O2)C1(C)C(=O)O (configuration not stated),inactive
3,CCCN1CCc2cccc3c2[C@H]1Cc1ccc(O)c(O)c1-3,inactive
4,CCn1cnc2c(Nc3cccc(Cl)c3)nc(N[C@@H]3CCCC[C@@H]3N)nc21,inactive
5,C[C@@H]1O[C@@H](O[C@H]2C[C@@H](O)[C@]3(CO)[C@@H]4C(CC[C@]3(O)C2)[C@@]2(O)CC[C@H]([C@@H]3COC(=O)C3)[C@@]2(C)C[C@H]4O)[C@H](O)[C@H](O)[C@H]1O (some centres not stated),inactive
6,CCCn1c(=O)c2[nH]c(C3CCCC3)nc2n(CCCOC(=O)c2ccc(S(=O)(=O)F)cc2)c1=O,inactive
7,Oc1ccc2c3c1O[C@H]1c4[nH]c5ccccc5c4C[C@@]4(O)C(C2)N(CC2CC2)CCC314 (some centres not stated),inactive
8,CCCN(CCC)[C@@H]1CCc2cccc(O)c2C1,inactive
9,CNc1ccc2oc(C[C@H]3O[C@@]4(CC[C@H]3C)O[C@H]([C@H](C)C(=O)c3ccc[nH]3)[C@H](C)C[C@H]4C)nc2c1C(=O)O,inactive
10,O=C(NC1CN2CCC1CC2)c1cc2ccoc2cn1 (configuration not stated),inactive
11,O=[N+]([O-])c1ccc2nc(N3CCNCC3)ccc2c1,inactive
12,CN1CCC[C@@H]1Cc1c[nH]c2ccc(Nc3ncccc3[N+](=O)[O-])cc12,inactive
13,O=c1ccc2[nH]cc(C3=CCNCC3)c2[nH]1,inactive

# Biological target: Calcium and integrin-binding protein 1 (Homo sapiens) (UniProt Q99828)
# Experiment: Primary qHTS for Identification of Calcium Integrin Binding Protein 1 (CIB1) Competitor (AID 1508620);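 further: GST tagged CIB1 binding a fluorescein labelled alphaIIb integrin peptide tracer; top concentration of the series differs between compounds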
# Details: CIB1-GST / FITC-alphaIIb peptide fluorescence polarization; series mostly up to 114 µM
# Summary of the method: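 Fluorescence polarization competition: CIB1-GST (1 uM final) preincubated with compound 15 min at room temperature, then FITC-labeled alphaIIb peptide (100 nM final) added for another 15 min. Polarization read at Ex 480/Em 540.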
Compound,Potency,"activity change, negative = inhibition"
CN1CCCC1CCOC(c1cc2nccc(C(=O)O)c2[nH]1)c1ccccc1Cl (configuration not stated),inactive,
COC1=CC(=O)O[C@@H](/C=C/c2ccccc2)C1,inactive,
CCC(C)(C#N)O[C@@H]1O[C@H](CO)[C@@H](O)[C@H](O)[C@H]1O (some centres not stated),inactive,
CCN1CC2(COC)C3[C@@H](OC)C4C1C3(C1C[C@]3(O)[C@H](OC(=O)c5ccccc5)C1[C@]4(OC(C)=O)[C@@H](O)[C@@H]3OC)[C@H](OC)C[C@H]2O (some centres not stated),inactive,
CC1=CC2/C=C(\C)CCC(O)C3OC(C)(C)OC3CC(=O)OC23C(=O)NC(CC(C)C)C3C1C (configuration not stated),inactive,
COc1cc(C(=O)O[C@H]2[C@@H]3C=CO[C@@H](O[C@@H]4O[C@H](CO)[C@@H](O)[C@H](O)[C@H]4O)[C@@H]3[C@@]3(CO)O[C@@H]23)ccc1O,inactive,
CN(C)CCc1c[nH]c2ccc(CN3CCN(C)S3(=O)=O)cc12,inactive,
COC(=O)C1(C)CCC(=O)C2(C)c3c(O)cc(C(C)C)cc3C(O)C(OC(C)=O)C12 (configuration not stated),inactive,
C=C1[C@@H]2CC[C@@]3(C)[C@H](c4ccoc4)OC(=O)C[C@]13O[C@H]1CC(=O)C(C)(C)[C@H](C(OC(C)=O)C(=O)OC)[C@]12C (some centres not stated),inactive,
O=C(N1CCOCC1)N1CCN(c2ccc(Cl)cc2)CC1,inactive,
C=C[C@H]1[C@H](O[C@@H]2O[C@H](CO)[C@@H](O)[C@H](O)[C@H]2O)OC=C2C(=O)OCC[C@H]21,inactive,
O=C1C[C@@H]2OCC=C3CN4CC[C@]56c7ccccc7N1[C@H]5[C@H]2[C@H]3C[C@H]46,inactive,
C=C(CO)C(=O)O[C@H]1C/C(C)=C/CC/C(CO)=C/[C@H]2OC(=O)C(=C)[C@H]12,inactive,
C/C=C(\C)C(=O)O[C@H]1[C@H](OC(C)=O)[C@]2(CO)[C@H](O)[C@H](O)[C@]3(C)C(=CCC4[C@@]5(C)CC[C@H](O[C@@H]6O[C@H](C(=O)O)[C@@H](O)[C@H](O[C@@H]7OC[C@H](O)[C@H](O[C@@H]8OC[C@H](O)[C@H](O)[C@H]8O)[C@H]7O)[C@H]6O[C@@H]6O[C@H](CO)[C@@H](O)[C@H](O)[C@H]6O)C(C)(C)C5CC[C@]43C)[C@@H]2CC1(C)C (some centres not stated),,1% [at 12.4 µM]
C/C=C(\C)C(=O)OC1CC2C(C)(C)OC(=O)CC(OC(C)=O)C2(C)C2CC(OC(=O)C(C)C)C3(C)C(c4ccoc4)CC4OC43C12C (configuration not stated),inactive,
COC(=O)C1(C)CCC(O)C2(C)c3c(O)cc(C(C)C)cc3C(O)C(OC(C)=O)C12 (configuration not stated),inactive,
C[C@]12CC[C@H]3[C@@H]([C@H](O)CC4=CC(=O)CC[C@@]43C)[C@@H]1CC[C@@H]2O,inactive,
C[C@]12CC[C@@H](O)C[C@H]1CC[C@@H]1[C@@H]2CC[C@]2(C)C(=O)CC[C@@H]12,inactive,
CN1CCC[C@@H]1Cc1c[nH]c2ccc(Nc3ncccc3[N+](=O)[O-])cc12,inactive,
C/C=C(\C)C(=O)OC1C(C)OC(OC2C(C)OC(OC3CCC4(C)C(=CCC5C4CCC4(C)C(C(C)OC6OC(COC7OC(CO)C(O)C(O)C7O)C(O)C(O)C6O)CCC54O)C3)CC2OC)C(O)C1OC (configuration not stated),inactive,

# From PubChem BioAssay (NCATS)
